# According to PubChem BioAssay AID651828 (ICCB-Longwood Screening Facility, Harvard Medical School, 2012):
# Hit rate of the full screen: of about 20,000 compounds, about 25 (0.1%) were called active. The full list was thinned out, with actives kept by preference. A number with no mark means an inactive call. No stated cut-off is given here; in the data, active means % bound below about 75%; inactive means the rest.
# Biological target: Nucleoprotein (Rift valley fever virus (strain ZH-548 M12)) (UniProt P21700)
# Experiment: inhibitors of RVFV nucleoprotein–RNA binding, primary screen, biochemical, fluorescence polarization (AID 651828)
# Conditions: RVFV N-RNA binding, active compounds read low, concentration not given here
# Sequence of Nucleoprotein (Rift valley fever virus (strain ZH-548 M12)) (P21700 whole entry, looked up): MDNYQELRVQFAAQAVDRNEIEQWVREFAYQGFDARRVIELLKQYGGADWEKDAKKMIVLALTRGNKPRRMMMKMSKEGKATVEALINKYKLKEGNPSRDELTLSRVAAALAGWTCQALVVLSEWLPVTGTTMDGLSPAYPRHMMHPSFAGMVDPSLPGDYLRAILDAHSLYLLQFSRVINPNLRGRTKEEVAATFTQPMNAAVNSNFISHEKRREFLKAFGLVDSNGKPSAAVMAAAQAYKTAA
row,Compound,% bound
1,COc1ccc(C2CC(=O)c3cnc(NCCN4CCOCC4)nc3C2)cc1 (centres undefined),89.7%
2,COc1ccc(CCC(=O)NCC#N)cc1,86.2%
3,c1ccc2c(c1)CC(Nc1ccc3cn[nH]c3c1)C2,84.9%
4,Cc1nc2cc3nc(-c4cccs4)cnc3cc2n1C,115%
5,CCC(=O)Nc1ccc(C(=O)n2nnc3ccccc32)cc1,94.2%
6,O=C(CCc1ccccc1)NNc1ccc(F)cc1,104%
7,CCC(=O)N=c1sc2cc(Br)ccc2n1CCOC,101%
8,CC(=O)Nn1nc2c(n1)C(=NNC(=O)c1ccccc1)c1nn(NC(C)=O)nc1C2=NNC(=O)c1ccccc1,98.5%
9,O=C(NCCSCc1ccco1)C1CCC1,98.2%
10,COc1ccc(CCNC(=O)Nc2ccccc2C)cc1OC,91.4%
11,COC(=O)c1ccc(COc2ccc3c(oc(=O)c4cc(OC)ccc43)c2C)o1,87.4%
12,COCC(C)N=CC1=C(O)CC(C)(C)CC1=O (centres undefined),94.3%
13,Nc1nc2nc(-c3ccccc3)cc(-c3ccccc3)n2n1,92%
14,NC(=O)c1cccc(NC(=O)C(F)(F)F)c1,108%
15,CCCNC(=O)c1c(N)n(-c2ccccc2)c2nc3ccccc3nc12,95.9%
16,CCCCN=Cc1c(O)n(-c2ccc(Cl)cc2)c(=O)[nH]c1=O,85.2%
17,COc1ccc(Cl)cc1NC(=S)N1CCCCC1CO (centres undefined),94.6%

row,Compound,% bound
1,O=C(CS(=O)(=O)c1ccccc1)Nc1ccccc1O,95.9%
2,CCC(=O)NC1(C(F)(F)F)C(=O)NC(C)=C1C(=O)OC (centres undefined),97%
3,Cn1c(=O)c2cc3c(=O)n(C)c(=O)c3cc2c1=O,101%
4,O=C(Nc1ccccn1)c1cc2c(s1)CCCC2,94.3%
5,CCc1c(O)nc(SCc2ccccc2)n(C2CCCCC2)c1=O,92.2%
6,COc1ccc(OCC(=O)Nc2ccc(CN3CCOCC3)cc2)cc1,87.6%
7,O=C(CN1CCSCC1)N/N=C/c1ccc(Br)cc1,101%
8,CN(C)c1ccc(C=NCC(O)CN=Cc2ccc(N(C)C)cc2)cc1 (centres undefined),97.1%
9,C/C(=N/NC(=O)c1ccoc1C)c1ccc(NC(=O)c2ccco2)cc1,91.1%
10,Cc1ccc(C(=O)c2sc3[nH]c(=O)c(C(=O)O)cc3c2N)cc1,97.7%
11,COc1ccc(-c2cc(-c3nnc(N)o3)no2)cc1OC,92.5%
12,CC(c1ccccc1)n1c(SCc2nc(-c3ccc(C(C)(C)C)cc3)no2)n[nH]c1=O (centres undefined),95.1%
13,O=c1[nH][nH]c(=O)n1/N=C/C=C\c1ccccc1,101%
14,CC(C)N1C(=O)CNC1=S,98%
15,Cc1cc(C(=O)Nc2ccc(C(=O)N3CCOCC3)cc2)cs1,88.4%
16,Cn1c(=O)n(Cc2ccco2)c(=N)c2c3c(sc21)CCCC3,106%
17,COC(=O)COc1cccc(NC(=O)Cc2cccs2)c1,98.5%
